In PubChem BioAssay (NCATS):
Results filed as inconclusive are left out. Entries that show only a call come without a potency. The source made the active and inactive calls. Calls follow the shape of the dose curve; as a rule, active = well fitted inhibition curve with a large enough effect; inconclusive = small, poorly fitted or top-dose-only effect; inactive = flat fitted curve, though single readings scatter. Where a SMILES comes first, the peptide text is derived from it. The star is where a group is joined. AFC = O=c1cc(C(F)(F)F)c2ccc(N*)cc2o1

Assay: P-glycoprotein substrates identified in KB-8-5-11 adenocarcinoma cell line, qHTS therapeutic library screen (AID 1346987); also: nearly all actives have a fitted effect of over 65% in size
Details: KB-8-5-11 (P-gp overexpressing) viability, CellTiter-Glo, 72 h; series mostly up to 44.5 µM
Text: The ATP-binding cassette transporters P-glycoprotein (P-gp) is known to limit brain penetration of many chemotherapy drugs. […] As such, we developed a high-throughput screen (HTS) to identify substrates of P-gp from a series of chemical libraries including the National Center for Advancing Translational Sciences Pharmaceutical Collection NPC, 2,816 compounds), testing a total of 10,804 compounds, most of which have known mechanisms of action. We used the CellTiter-Glo viability assay to test library compounds against the parental KB-3-1 human cervical adenocarcinoma cell line and the colchicine-selected sub-line KB-8-5-11 that over-expresses P-gp. KB-8-5-11 cells were also tested in the presence of a P-gp inhibitor (tariquidar) to assess reversability of transporter-mediated resistance. Of the tested compounds, a total of 90 P-gp substrates were identified including 55 newly identified P-gp substrates. Substrates were confirmed using an orthogonal killing assay against HEK-293 cells transfected with P-gp. As exemplars, we confirmed that […] (cyclin-dependent kinase inhibitor); AT9283, (Janus kinase 2/3 inhibitor); ispinesib (kinesin spindle protein inhibitor); gedatolisib (PKI-587, phosphoinositide 3-kinase/mammalian target of rampamycin inhibitor); GSK-690693 (AKT inhibitor); and KW-2478 (heat shock protein 90 inhibitor) were substrates , and direct ATPase stimulation was assessed. ABCG2 was also found to confer high levels of resistance to AT9283, GSK-690693 and gedatolisib, while ispinesib, AT7519 and KW-2478 were weaker substrates.
The HeLa derivative cell line, KB-3-1, and its colchicine-selected, P-gp-overexpressing subline, KB-8-5-11 were maintained in DMEM with 10% FCS and Pen/Strep with glutamine at 37 degree C in 5% CO2. For KB-8-5-11 cells, colchicine was added to the medium at a concentration of 100 ng/mL. HEK-293 cells transfected with empty vector (pcDNA) or vector containing human ABCB1 (MDR-19) or ABCG2 (R-5) have been described previously (Robey, Lin, Qiu, Chan & Bates, 2011) and were maintained in EMEM supplemented with 10% FCS, Pen/Strep and glutamine with 2 mg/ml G418 to select for the expression of the transporter. Cultures were confirmed to be free of mycoplasma infection using the MycoAlert Mycoplasma Detection Kit (Lonza, Walkersville, MD). For the screen, assay medium was identical to culture medium except for KB-8-5-11 where colchicine was excluded from the medium.
All cell lines were plated into 1536-well plates at 500 cells/well in 5 uL media. Compounds were then pinned in dose-response using a 1536-head pin tool (Kalypsis, San Diego, CA) and plates were incubated at 37 degree C in 5% CO2 for an additional 72 h. CellTiter-Glo reagent (Promega) was dispensed into the wells, incubated for 5 min and luminescence was read on a ViewLux instrument (Perkin-Elmer). Cytotoxic compounds were defined as those that yielded a curve class of -1.1, -1.2, -2.1, -2.2, -2.3, or -2.4, a maximum response of >50% and an AC50 of < 10 uM. Cherry-picked hits from screening analysis were tested with both the KB pair of cell lines, and the pcDNA (empty vector control) and MDR-19 (P-gp overexpressing) pair were tested, in the absence and presence of tariquidar.
Potency is read from the fitted curve at half-maximal effect.

Row | SMILES | Potency
1 | CCN1CCN(Cc2ccc(NC(=O)c3ccc(C)c(/C=C/c4cnc5[nH]ccc5c4OC)c3)cc2C(F)(F)F)CC1 | 23.1 µM (active)
2 | C=C1C(O)CC2C(C(=O)O)=COC(O[C@@H]3O[C@H](COC(=O)/C=C/c4ccc(O)cc4)[C@@H](O)[C@H](O)[C@H]3O)C12 (stereo not given in full) | inactive
3 | C[C@@H]1C(=O)O[C@H]2[C@@H](O)C34[C@H]5C[C@@H](C(C)(C)C)C36[C@@H](OC(=O)[C@@H]6O)O[C@@]4(C(=O)O5)[C@@]12O (stereo not given in full) | inactive
4 | CC(C)(O)/C=C/CC(C)(O)C1C(O)CC2(C)C3CCC4C(C)(C)C(=O)CCC4(C)C3CCC12C (stereo not given) | inactive
5 | CC1=C(C(=O)O)/C(=C/CO[C@@H]2O[C@H](COC(=O)/C=C/c3ccc(O)cc3)[C@@H](O)[C@H](O)[C@H]2O)C(O)C1 (stereo not given in full) | inactive
6 | CCS(=O)(=O)N1CCN(c2ccc(Nc3ncc(C(N)=O)c(NC4CC4)n3)cc2)CC1 | 7.31 µM (active)
7 | O=C(O)c1cn(C2CC2)c2cc(N3C[C@@H]4C[C@H]3CN4)c(F)cc2c1=O | inactive
8 | COc1cc(/C=C/C=O)cc(OC)c1O[C@@H]1O[C@H](CO)[C@@H](O)[C@H](O)[C@H]1O | inactive
9 | CC(C)C(=O)OC[C@H]1O[C@H](O[C@H]2O[C@H](CO)[C@@H](O)[C@H](O)[C@H]2O)[C@H](O)[C@@H](O)[C@@H]1O | inactive
10 | O=C(O[C@H]1[C@@H]2C=CO[C@@H](O[C@@H]3O[C@H](CO)[C@@H](O)[C@H](O)[C@H]3O)[C@@H]2[C@@]2(CO)O[C@@H]12)c1ccccc1 | inactive
11 | C=C1CN(Cc2ccc(C(=O)Nc3ccccc3N)cc2)C(=O)c2ccccc21 | 1.3 µM (active)
12 | Cc1ccc(-c2ccc3ncc4c(c3n2)n(C2CCN(C(=O)[C@H](C)O)CC2)c(=O)n4C)cn1 | 0.164 µM (active)
13 | CCC(CC)C(=O)Nc1sc2c(c1C#N)CCC(C(C)(C)CC)C2 (stereo not given) | inactive
14 | CC1(C)CCC(C)(C)c2cc(C3(c4ccc(C(=O)O)cc4)OCCO3)ccc21 | inactive
15 | O=[N+]([O-])c1cn2c(n1)OCC(OCc1ccc(OC(F)(F)F)cc1)C2 (stereo not given) | inactive
16 | CCOc1cc(CC(=O)NC(CC(C)C)c2ccccc2N2CCCCC2)ccc1C(=O)O (stereo not given) | inactive
17 | Cc1cccc(-c2[nH]c(Cc3cccc(C(N)=O)c3)nc2-c2ccc3nccnc3c2)n1 | inactive
18 | CO[C@H]1C[C@@H]2CC[C@@H](C)[C@@](O)(O2)C(=O)C(=O)N2CCCC[C@H]2C(=O)O[C@H]([C@H](C)C[C@@H]2CC[C@@H](OP(C)(C)=O)[C@H](OC)C2)CC(=O)[C@H](C)/C=C(\C)[C@@H](O)[C@@H](OC)C(=O)[C@H](C)C[C@H](C)/C=C/C=C/C=C/1C | inactive
19 | COc1ccc(-c2ccc(-c3cn(C(=O)N4CCCCC4c4ccccc4)nn3)cc2)cc1 (stereo not given) | inactive
20 | COc1ccc(/C=C\C(=O)O)c(O[C@@H]2O[C@H](CO)[C@@H](O)[C@H](O)[C@H]2O)c1 | inactive

Row | SMILES | Potency
21 | CC/C=C\CCO[C@@H]1O[C@H](CO[C@@H]2OC[C@H](O)[C@H](O)[C@H]2O)[C@@H](O)[C@H](O)[C@H]1O | inactive
22 | CC/C=C\CCO[C@@H]1O[C@H](CO)[C@@H](O)[C@H](O)[C@H]1O | inactive
23 | CCOC(=O)Nc1cc(-c2ccc(C)c(NS(C)(=O)=O)c2)nn2c(C)nnc12 | 14.6 µM (active)
24 | C#CCN(Cc1cc2c(=O)[nH]c(C)nc2cc1Br)c1ccc(C(=O)NCc2cccnc2)cc1 | 0.259 µM (active)
25 | CC(=O)N[C@@H](Cc1c[nH]c2ccccc12)C(=O)N[C@@H](CCC(=O)O)C(=O)N[C@@H](Cc1cnc[nH]1)C(=O)N[C@@H](CC(=O)O)C(=O)Nc1ccc2c(C(F)(F)F)cc(=O)oc2c1 (Ac-WEHD-{AFC}) | inactive
26 | C[C@H]1CC(=O)Nc2cccc(-c3cnn(C(C)(C)C)c3)c2N1 | inactive
27 | CC(Nc1ncnc2nc[nH]c12)c1cc2cccc(Cl)c2c(=O)n1-c1ccccc1 (stereo not given) | inactive
28 | C=C1CCC2C(C)(COC(C)=O)CCCC2(C)C1CCC(C)CC(=O)O (stereo not given) | inactive
29 | Nc1nc2c(c(=O)[nH]1)C[C@@H](CCc1ccc(C(=O)N[C@@H](CCC(=O)O)C(=O)O)cc1)CN2 | 0.058 µM (active)
30 | CC(=O)OC1C(O)C2C(C)C3=CC(=O)OC3(O)CC2C2(C)CCCC(C)(CO)C12 (stereo not given) | inactive
31 | C[C@@H]1CC[C@]2(C(=O)OC3OC(CO)C(O)C(O)C3O)CC[C@]3(C)C(=CCC4[C@@]5(C)CC[C@H](O)[C@](C)(C(=O)O)C5CC[C@]43C)C2[C@]1(C)O (stereo not given in full) | inactive
32 | CCc1c(-c2ccccc2)c(-c2ccccc2)nn1-c1ccccc1-c1cccc(OCC(=O)O)c1 | inactive
33 | COc1ccc(-c2c(-c3cc(C(=O)O)ccn3)ncn2C)cc1 | inactive
34 | CN(CCc1ccc(Nc2ncc(-c3cccnc3)s2)cc1)Cc1ccccc1 | inactive
35 | CCCN1CCC(c2cccc(S(C)(=O)=O)c2)CC1 | inactive
36 | CC(C)CC(=O)OC1OC=C(CO[C@@H]2O[C@H](CO)[C@@H](O)[C@H](O)[C@H]2O)C2CC(O)C(O)(CO)C12 (stereo not given in full) | inactive
37 | C/C=C1\[C@H](O[C@@H]2O[C@H](CO)[C@@H](O)[C@H](O)[C@H]2O)OC=C(C(=O)OC)[C@H]1CC(=O)O | inactive
38 | Cc1ccc(NC(=O)Nc2cc(C(F)(F)F)ccc2F)cc1Nc1ccc2c(c1)NC(=O)/C2=C\c1ccc[nH]1 | 13 µM (active)
39 | CC(C)CC(=O)O[C@@H]1OC=C(CO[C@@H]2O[C@H](CO)[C@@H](O)[C@H](O)[C@H]2O)[C@H]2[C@@H]3O[C@H]3[C@@](O)(CO)[C@@H]12 | inactive
40 | C=C1C(=O)O[C@H](CCC)[C@H]1C(=O)O | inactive
